Test results taken from PubChem BioAssay (NCI).
The panel holds about 79,000 compounds, 15% with a hit somewhere; the sample as a whole holds those more often. Activity calls are given as the source filed them. Rule as the data show it: active = growth inhibition above about 70%; inactive = the rest.

What was measured:
[1] = NCI Yeast Anticancer Drug Screen. Data for the rad50 strain (AID 155);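 also: 0% = growth of vehicle-only cultures of the same strain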; details: S. cerevisiae rad50 strain growth inhibition; at 50.0 µM; stronger effect = higher value
Procedure, shortened: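 Relative growth inhibition (compound vs vehicle) was measured in yeast with a defined repair-gene alteration.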

[2] = NCI Yeast Anticancer Drug Screen. Data for the mec2-1 strain (AID 157); details: S. cerevisiae mec2-1 strain, at 50.0 µM, stronger effect = higher value
Procedure, shortened: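 Mutant yeast (mec2-1) grown with compound; growth inhibition relative to vehicle control reported.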

[3] = NCI Yeast Anticancer Drug Screen. Data for the sgs1 mgt1 strain (AID 161);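 also: 0% = growth of cultures given vehicle only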; details: S. cerevisiae sgs1 mgt1 strain, at 50.0 µM, stronger effect = higher value
Procedure, shortened: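 Compounds are added to genetically altered yeast, and growth is compared with cultures given vehicle alone to give percent inhibition.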

[4] = NCI Yeast Anticancer Drug Screen. Data for the cln2 rad14 strain (AID 165);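 also: 0% = growth equal to vehicle treated cultures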; details: S. cerevisiae cln2 rad14 strain, at 50.0 µM, stronger effect = higher value
Procedure, shortened: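 Readout is yeast growth inhibition versus vehicle-treated controls, using a strain with cln2 and rad14 alterations exposed to compound.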

[5] = NCI Yeast Anticancer Drug Screen. Data for the bub3 strain (AID 167); details: S. cerevisiae bub3 mutant strain, at 50.0 µM, stronger effect = higher value
Procedure, shortened: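 Screening used yeast with an engineered genetic alteration affecting cell cycle control. Compound-exposed cultures were compared with vehicle cultures, and reduced growth was taken as inhibition.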

[6] = NCI Yeast Anticancer Drug Screen. Data for the mlh1 rad18 strain (AID 175); details: S. cerevisiae mlh1 rad18 strain growth inhibition; at 50.0 µM; stronger effect = higher value
Procedure, shortened: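 Genetically defined yeast (DNA repair-deficient) exposed to compounds; growth inhibition determined relative to vehicle.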

Measured: growth inhibition

Oc1c(C(O)N2CCOCC2)cc(C(O)N2CCOCC2)c(O)c1O (stereo unspecified) (tested in a mixture with another compound)
inactive: [1] -3.3% | [2] -11.1% | [3] -17% | [4] -16.2% | [5] -3.15% | [6] 9.75%

CC(Br)CCl (stereo unspecified)
inactive: [1] 26.4% | [2] 17.1% | [3] 22.1% | [4] 2.1% | [5] 14.4% | [6] 39.2%

Cc1nnc(N)s/c1=N/O
inactive: [1] 7.5% | [2] 4.6% | [3] 2.45% | [4] -5.55% | [5] 3.15% | [6] -11.6%

CC(=O)OCc1ccc(Cl)cc1Cl
inactive: [1] 3.65% | [2] -2.9% | [3] 7.25% | [4] 7.4% | [5] -33.4% | [6] -12.2%

COC1(OC)CCCCCCCCC(OC)(OC)CCCCCCCC1
inactive: [1] 7.5% | [2] -18.4% | [3] -10.4% | [4] 13% | [5] 16.2% | [6] -8.2%

O=C(O)c1cc([N+](=O)[O-])cc(P(=O)(O)O)c1
inactive: [1] 2.55% | [2] -6.45% | [3] -2% | [4] -20.2% | [5] -3.55% | [6] 12.9%

CC1(C)CC[C@]2(C(=O)O)CC[C@]3(C)C(=CC[C@@H]4[C@@]5(C)CC[C@H](OC6OC(C(=O)O)C(O)C(O)C6O)C(C)(C)[C@@H]5CC[C@]43C)[C@@H]2C1 (stereo partly specified)
active: [1] 90.8% | [2] 91% | [3] 91.7% | [4] 92.5% | [5] 91.3% | [6] 88.7%

S=C(SNC1CCCCC1)SNC1CCCCC1
inactive: [1] -65.5% | [2] -14.2% | [3] 4.25% | [4] -13.4% | [5] 9.35% | [6] 6.25%

CSc1ccc([C@@H](O)[C@H](CO)NC(=O)C(Cl)Cl)cc1
inactive: [4] 31.6% | [6] 47.6%
active: [1] 72.9% | [2] 90.2% | [3] 88.4% | [5] 74.1%

Cc1nn(C23CC4CC(CC(C4)C2)C3)c(C(Cl)Cl)c1Cl
inactive: [1] -4.4% | [2] -7.95% | [3] 2.7% | [4] -8.75% | [5] 2.05% | [6] 4.7%

CCS(=O)(=O)c1ccc(NC(=O)OC2CCCCCC2)cc1
inactive: [1] -2.65% | [2] -2.25% | [3] 25.8% | [4] -1.25% | [5] 12.3% | [6] 7.8%

CCSc1n[nH]c(=S)c2nc[nH]c12
inactive: [1] 12.7% | [2] 2.6% | [3] 3.7% | [4] 6.3% | [5] 8.55% | [6] -6.25%

Cc1cc(C)cc(NC(=O)CCC(=O)C2CCC/C2=N\NC(=O)C(=O)NN)c1 (stereo unspecified)
inactive: [1] 3.95% | [2] -2.7% | [3] -20.6% | [4] 2.1% | [5] 5.2% | [6] -6.8%

FC(F)(F)C(Cl)=C(Cl)Cl
inactive: [1] -1.8% | [2] -38.5% | [3] 14.5% | [4] 20.1% | [5] -13.7% | [6] -1.75%

CCc1ccc(NC(=O)Nc2cccc(Cl)c2)cc1
inactive: [1] -5.8% | [2] 14.4% | [3] -5.35% | [4] -19.6% | [5] -0.55% | [6] 4.9%

C/C(=C/C(C)O)c1ccccc1 (stereo unspecified)
inactive: [1] -13.6% | [2] -3.85% | [3] -15.2% | [4] 4.9% | [5] -6.1% | [6] -6.9%

COc1ccc(-c2cc(-c3ccccc3)c(C#N)c(=O)[nH]2)cc1
inactive: [1] 22.9% | [2] 5.85% | [3] 17.4% | [4] 17% | [5] 6.3% | [6] 21%

O=c1c2ccccc2nnn1O
inactive: [1] 12.8% | [2] 0.2% | [3] 4.55% | [4] -23.1% | [5] -5.95% | [6] 6.45%

CCCNC(=O)c1nc(SC)sc1NC(=O)c1ccccc1
inactive: [1] 10.3% | [2] 3.5% | [3] -50.1% | [4] 17.6% | [5] 1.95% | [6] 10.9%

C/C=C(/C)C(C#N)(CCC)C(=O)OCC (stereo unspecified)
inactive: [1] 5.9% | [2] -12.4% | [3] -8.7% | [4] 3% | [5] -9.85% | [6] 11.3%

OCC(CO)=C1c2ccccc2-c2ccccc21
inactive: [1] 11% | [2] -6.2% | [3] -8.15% | [4] -28.8% | [5] -1.5% | [6] 5.55%

CCOP(=O)(c1ccccc1)C(C)C (stereo unspecified)
inactive: [1] -7.85% | [2] -0.5% | [3] -1.7% | [4] -40% | [5] -0.65% | [6] -0.2%

COC1C2CC3C4(CCC5C6(C)CCCC53C(C14)N(C)C6)CC21CCC23C4C=C5C6=C(CCC5(CC42)C3O1)C1(C)CC(C6)CN(C)C1 (stereo unspecified)
inactive: [1] 33.6% | [2] 9.35% | [3] 22.9% | [4] 15.6% | [5] 18.5% | [6] 26.6%

NC1=C(O)C(=O)C(c2ccccc2)O1 (stereo unspecified)
inactive: [1] -29.2% | [2] -12.2% | [3] -4.15% | [4] -24.2% | [5] -8.9% | [6] 2.5%

Cc1ccc(N=C(C(=O)c2ccccc2)C(Nc2ccc(C)cc2)C(=O)c2ccccc2)cc1 (stereo unspecified)
inactive: [1] 23.8% | [2] 3.25% | [3] 17.8% | [4] 20.8% | [5] -3.7% | [6] 10.7%

O=S(=O)(Cl)c1cccc2cc3ccccc3cc12
inactive: [1] 0.6% | [2] -10.1% | [3] 3.95% | [4] -12.9% | [5] 12.9% | [6] -7.05%

CCOC(=O)/C=C1\NCCc2ccccc21
inactive: [1] -6.85% | [2] 1.45% | [3] 8.5% | [4] 24% | [5] 4.8% | [6] 4.55%

[N-]=[N+]=NCC1OCOC1C1OCOC1CN=[N+]=[N-] (stereo unspecified)
inactive: [1] -6.85% | [2] 10.6% | [3] -4.05% | [4] -33.7% | [5] 4.2% | [6] -3.5%

O=C(O)CN(CC(=O)O)CC(=O)O
inactive: [1] -9.7% | [2] -23.6% | [3] -34.4% | [4] -11.8% | [5] -17.1% | [6] 32.1%

CC(C)OC(=O)N1C(=O)C2C3CCC(O3)C2C1=O (stereo unspecified)
inactive: [1] 9.2% | [2] 8.25% | [3] 15.2% | [4] 10.4% | [5] 9.65% | [6] 16.1%

O=C1c2ccccc2-c2c1cccc2[N+](=O)[O-]
inactive: [1] 48% | [2] 23.9% | [3] 9.55% | [4] -62.5% | [5] -18.3% | [6] 42.5%

O=C(OCCNC1CCCCC1)c1ccc([N+](=O)[O-])cc1
inactive: [1] 8.85% | [2] 2.5% | [3] 1.45% | [4] -43.5% | [5] -4.5% | [6] 11.3%

CONCc1ccc(C(=O)NC(C)C)cc1
inactive: [1] -10.6% | [2] -6.75% | [3] -5.95% | [4] -3.65% | [5] -0.3% | [6] -11.8%

CC1(C)C=CC(=NO)C=C1
inactive: [1] -4.65% | [2] 2.65% | [3] -5.95% | [4] 6.45% | [5] 8.4% | [6] 6.7%

Cc1cc(C)c(NC(=O)c2c(Cl)c(Cl)c(Cl)c(Cl)c2C(=O)O)c(C)c1
inactive: [1] -4.9% | [2] -4.45% | [3] 0.05% | [4] -51.3% | [5] 5.5% | [6] 0.3%

N#C/C=C/c1cccc(Cl)c1
inactive: [1] 39.1% | [2] 7.9% | [3] 1.9% | [4] 14.3% | [5] 14.3% | [6] 16.9%

CCO/N=C(\C(=O)NO)c1ccccc1
inactive: [1] -6.35% | [2] 1.6% | [3] 1.5% | [4] -24.4% | [5] -1.9% | [6] 13.2%

CCN1C(=O)CCN(S(=O)(=O)c2ccc(-n3nc(C)cc3C)cc2)C1=S
inactive: [1] -5.55% | [2] -8.45% | [3] -9.15% | [4] -46.4% | [5] 1.7% | [6] -2.3%

CCOC(O)C(F)(F)C(F)(F)C(F)(F)F (stereo unspecified)
inactive: [1] 9.05% | [2] -32.2% | [3] 3.5% | [4] 20.9% | [5] -7.95% | [6] 20.1%

Brc1cccc(Br)n1
inactive: [1] -6.45% | [2] -6.15% | [3] -7.55% | [4] 7.4% | [5] 2.1% | [6] 4.05%

O=C(CC1(O)CCCCC1)Nc1ccccc1
inactive: [1] 1.9% | [2] -8.45% | [3] -8.4% | [4] -54.6% | [5] 4.6% | [6] -13.1%
